The source of these data is PubChem BioAssay (NCI).

Holding throughout (experiment): NCI-60 one-dose screen, 48 h (100 = growth as untreated, 0 = no growth, -100 = all killed)
What all share (details): 10 µM unless noted

The subject of assay [1] is SK-MEL-2 melanoma.
Assay [2] relates to EKVX NSCLC.
Assay [3] concerns SN12C renal.
Assay [4] concerns UO-31 renal.
Assay [5] relates to TK-10 renal.
The test system of assay [6] is ACHN renal.
For assay [7], the system named is CAKI-1 renal.
Assay [8] concerns CCRF-CEM leukemia.
Assay [9] has as its system MOLT-4 leukemia.
Assay [10] has as its system RPMI-8226 leukemia.
For assay [11], the system named is OVCAR-8 ovarian.
Assay [12] concerns OVCAR-5 ovarian.
The subject of assay [13] is OVCAR-4 ovarian.
In assay [14] the test system is SK-OV-3 ovarian.
For assay [15], the system named is IGROV1 ovarian.
The subject of assay [16] is OVCAR-3 ovarian.
Assay [17] has as its system HS 578T breast.
For assay [18], the system named is NCI/ADR-RES ovarian.
The subject of assay [19] is A498 renal.
In assay [20] the test system is SR leukemia.

The panel holds about 83,000 compounds, 20% with a hit somewhere; the sample as a whole holds those more often.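 Activity criterion: percent growth below 10, measured after cells in 96-well plates were exposed to a single compound concentration for 48 hours.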 Unmarked numbers belong to inactive results. Activity calls are given as the source filed them.

Turning to `Cn1c(O)c(N=NC(=O)c2cc(-c3ccccc3)on2)c2ccccc21`, the growth in assay [1] is 95.3%; in assay [2], 88.5%; in assay [3], 100%; in assay [4], 88%; in [5], 125%; in assay [6], 100%. For the same molecule, the growth in [7] is 90.4%; in assay [8], 108%; in assay [9], 105%; in assay [10], 115%; in [11], 104%; in assay [12], 102%. Besides, the growth was 95.7% in assay [13]; 108% in [14]; 102% in assay [15]; 115% in [16]; 96.2% in assay [17]; 94.9% in [18].

`O=[N+]([O-])c1ccccc1/C=N\NC(=S)N/N=C/c1ccccc1[N+](=O)[O-]`: the growth was 56.6% in [1]; 70.5% in [2]; 86.3% in assay [3]; 27.4% in [4]; 46.8% in assay [5]; 78.8% in assay [6]. The growth in assay [7] is 42.2%; in assay [8], 82.7%; in assay [9], 37.8%; in assay [10] it was 87.3%; in [11], 102%; in assay [12] it was 86.4%. Moreover, the growth in assay [13] is 98.9%; in assay [14], 69.1%; in assay [15], 15%; in assay [17], 62.9%; in [18], 14.4%.

As for `O=C(O)c1ccc(N=CC(=O)c2ccc(-c3ccccc3)cc2)cc1`, the growth is 108% in assay [1]; 99.3% in assay [2]; 95.8% in assay [3]; 93.5% in [4]; 96.8% in assay [5]; 96.2% in assay [6]. Also, the growth in assay [7] was 102%; in assay [8], -57.9% (active); in assay [9], 99.9%; in [10] it was 90.3%; in [11], 98.7%; in assay [12] it was 92.6%. Moreover, the growth is 101% in assay [13]; 110% in assay [14]; 102% in [15]; 119% in assay [16]; 88.9% in assay [17]; 94.9% in [18].

Regarding `CCN(CC)c1ccc2c(c1)Oc1nc(N)c(C#N)c(N)c1C2Sc1ccc(SC)cc1` (stereo not drawn), the growth in [1] is -59.6% (active); in [2], -3.97% (active); in assay [3] it was -13.4% (active); in assay [4], -79.8% (active); in assay [5], -35.7% (active); in [6], -46.5% (active). Also, the growth in assay [19] is 90%; in [8], -15.5% (active); in assay [9] it was -10.7% (active); in [20], -18.8% (active); in assay [10], -37.3% (active); in [11] it was -7.42% (active). In addition, the growth is -27.1% (active) in assay [12]; -2.7% (active) in assay [13]; -4.96% (active) in assay [14]; -13.9% (active) in assay [15]; -30.4% (active) in assay [16]; 26% in assay [17]. In [18], the growth was 10.8%.

Turning to `COc1ccc(O)c(N=Nc2nccs2)c1`, the growth is 91.6% in assay [1]; 54.3% in assay [2]; 99.4% in assay [3]; 61.1% in assay [4]; 106% in assay [5]; 28.7% in assay [6]. Further, the growth in assay [19] was 88.4%; in assay [8] it was 3.48% (active); in assay [9], 7.26% (active); in assay [20], 13.4%; in [10], 25.3%; in assay [11] it was 52.1%. The growth is 120% in [12]; 37.1% in assay [13]; 85.2% in assay [14]; 70.2% in assay [15]; 39.9% in assay [16]; 103% in assay [17]. The growth in assay [18] is 53.6%.

For the molecule `CSc1ccc(SC2c3ccc(C)cc3Oc3nc(N)c(C#N)c(N)c32)cc1` (stereo not drawn), the growth in assay [1] is -58.9% (active); in assay [2], -48.6% (active); in assay [3] it was -98% (active); in assay [4] it was -99.2% (active); in assay [5] it was -97% (active); in [6], -96.6% (active). In addition, the growth in [19] is 4.22% (active); in assay [8], -37% (active); in assay [9], -17.9% (active); in assay [20] it was -22.9% (active); in assay [10], -38% (active); in [11], -92% (active). Further, the growth is -80.8% (active) in assay [12]; -94.8% (active) in assay [13]; 15.1% in assay [14]; -86.2% (active) in [15]; -94.7% (active) in assay [16]; -8.07% (active) in assay [17]. The growth in [18] is -18.6% (active).

Take `Cc1cc(N2CCSCC2)nc(NC2CCCC(Nc3ccnc4cc(Cl)ccc34)C2)n1` (stereo not drawn): the growth in [1] was -81% (active); in assay [2], 24.1%; in assay [3], -29% (active); in assay [4], -94% (active); in [5], -57.9% (active); in assay [6] it was -61.9% (active). The growth is 22.9% in [19]; -20.5% (active) in assay [8]; -9.85% (active) in assay [9]; -54% (active) in assay [20]; -52.6% (active) in [10]; -20.9% (active) in [11]. In addition, the growth in assay [12] was 29.7%; in assay [13], 16.8%; in assay [14], 34.8%; in assay [15] it was -16.1% (active); in [16] it was -38.4% (active); in assay [17], -34.2% (active). Further, the growth in assay [18] is 1.15% (active).

For the molecule `COc1cc(C)c(C2C(C#N)=C(N)Oc3n[nH]c(-c4cccs4)c32)cc1C(C)C` (stereo not drawn), the growth in assay [1] is 102%; in [2], 97%; in [3], 103%; in assay [4] it was 98.7%; in [5] it was 98.2%; in assay [6], 108%. For the same molecule, the growth in assay [19] is 93%; in assay [8], 81.5%; in assay [9] it was 79.4%; in assay [20] it was 87.1%; in [10] it was 87.5%; in [11], 89.1%. Also, the growth in assay [12] was 115%; in assay [13], 103%; in [14], 98%; in [15], 108%; in assay [16] it was 109%; in assay [17] it was 103%. The growth in assay [18] was 103%.
